Experimental findings from PubChem BioAssay AID686979 (National Center for Advancing Translational Sciences (NCATS), 2013) are described below.

Where “and” joins values, the source holds several entries; their conditions need not be identical. Equal entries are not always repeated. About 50,000 (12%) of roughly 420,000 compounds were called active. About 26% were inconclusive and are not listed. Calls follow the shape of the dose curve; as a rule, active = well fitted inhibition curve with a large enough effect; inconclusive = small, poorly fitted or top-dose-only effect; inactive = flat fitted curve, though single readings scatter. What follows is part of a selection rich in actives, with near analogues and random picks from the rest. The source holds several records for some structures; these can differ, active in one and inactive in another.
% is scaled to controls: 0 for no effect and ±100 for the full control effect; potency is read from the fitted curve at half-maximal effect.

This assay in a line: qHTS for Inhibitors of human tyrosyl-DNA phosphodiesterase 1 (TDP1): qHTS in cells in presence of CPT. Also: nearly all actives have a fitted effect of over 55% in size. The note with it: chicken DT40 Tdp1-/-;hTDP1 cells + 20 nM CPT, ATP luminescence, 48 h; series mostly up to 46.2 µM; activity change, negative = growth inhibition: at the top concentration. The method, boiled down: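 Cell growth measured by CellTiter-Glo luminescence after a minimum 48 h, 37 C compound exposure with 20 nM CPT in Tdp1-knockout DT40 cells stably expressing hTDP1, seeded 400/well; qHTS titration format.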
For orientation: Quantitative high-throughput screening tests each substance at several concentrations.
Consider `CS(=O)(=O)N1CCc2cc(C(=O)Nc3ccccc3)ccc21`, for which the “activity change, negative = growth inhibition” value is -7.48% (inactive).

Take `Cc1ccc(C(=O)Cn2cccn2)cc1`: the “activity change, negative = growth inhibition” value was -0.868% (inactive).

Turning to `COC(=O)c1sccc1-n1cccc1C(=O)C(=O)N1CCCCC1`, the “activity change, negative = growth inhibition” value was -5.51% (inactive).

Turning to `O=C(COC(=O)c1ccc(F)c(S(=O)(=O)N2CCOCC2)c1)NCc1ccc2c(c1)OCO2`, the “activity change, negative = growth inhibition” value was -23% (inactive).

Regarding `CN(C)/N=C/c1cn(-c2ccccc2)nc1-c1cccnc1`, the “activity change, negative = growth inhibition” value is -32.9% (inactive).

Take `COc1ccc(C(=O)NNc2cc(C)nc(NNC(=O)c3ccc(OC)cc3)n2)cc1`: the “activity change, negative = growth inhibition” value is 1.43% (inactive).

`Cc1ccc(SC(CC(=O)c2ccc(C(C)(C)C)cc2)C(=O)O)cc1` (configuration not stated): the Potency is 3.66 µM (active).

On to `COCC(C)NCc1cc(Br)ccc1OC` (configuration not stated), for which the “activity change, negative = growth inhibition” value was 2.79% (inactive).

As for `COc1ccc(CNCCCNCc2ccc(OC)c(OC)c2)cc1OC`, the “activity change, negative = growth inhibition” value is -9.22% (inactive).

For `Cc1ccc(OC(=O)CSc2nnc(-c3cccs3)o2)cc1`, the “activity change, negative = growth inhibition” value was 1.42% (inactive).

`Cc1ccc(CNC(=O)CSc2nnc3c(n2)[nH]c2ccc(F)cc23)cc1`: the “activity change, negative = growth inhibition” value is 9.5% (inactive).

In the case of `Cc1n[nH]c(=O)c2c(NC(=O)CSc3cc(Cl)ccc3Cl)oc(C)c12`, the “activity change, negative = growth inhibition” value was 4.94% (inactive).

As to `CCc1ccc(-c2nn(-c3ccccc3C)cc2C(=O)N2CCN(C3CCS(=O)(=O)C3)CC2)cc1` (configuration not stated), the “activity change, negative = growth inhibition” value is -7.22% (inactive).

With `NC(=O)C(=O)N/N=C/c1ccc([N+](=O)[O-])o1`, the Potency was 10.6 µM (active).

Regarding `CCN1CCN(Cc2c(O)ccc3c(=O)c(-c4ccc(OC)c(OC)c4)c(C(F)(F)F)oc23)CC1`, the “activity change, negative = growth inhibition” value was -18.3% (inactive).

Take `Cc1nc2cc(C(F)(F)F)ccc2n1CCNc1nc(-c2cc(Cl)c(N)c(Cl)c2)cs1`: the Potency is 23.1 µM (active).

On to `CCc1ccccc1NC(=O)CN(C)S(=O)(=O)c1ccc2c(c1)c(=O)n(C)c(=O)n2C`, for which the “activity change, negative = growth inhibition” value was -12.8% (inactive).

For the compound `COc1ccc(NC(=O)Cn2ncn3c(cc4ccccc43)c2=O)c(OC)c1OC`, the “activity change, negative = growth inhibition” value is 18.6% (inactive).

Regarding `CCOc1ccc(N(CC(=O)Nc2cccc(OC)c2)S(C)(=O)=O)cc1`, the “activity change, negative = growth inhibition” value is -24.5% (inactive).

As to `CCOc1ccccc1N(CC(=O)Nc1ccccc1C(=O)OC)S(C)(=O)=O`, the “activity change, negative = growth inhibition” value was -2.34% (inactive).

As to `CCOC(=O)c1ccc(NC(=S)N2CCN(c3ccccn3)CC2)cc1`, the “activity change, negative = growth inhibition” value is 1.63% (inactive).

Take `CCC1CCCCN1C(=O)Cn1c(=O)n(CCCCCC(=O)NCc2ccccc2)c(=O)c2sccc21` (configuration not stated): the Potency is 16.4 µM (active).

As for `N#Cc1c(NC(=O)C2CC(Cl)=CCC2C(=O)O)sc2c1CCCCC2` (configuration not stated), the “activity change, negative = growth inhibition” value was 20.2% (inactive).

Consider `COc1ccc(NC(=O)c2cccc(Cl)c2)c[n+]1[O-]`, for which the “activity change, negative = growth inhibition” value was -0.187% (inactive).

For `COc1ccc(CC(=O)Nc2ccc(C(=O)NC(C)(C)C)cc2)cc1`, the “activity change, negative = growth inhibition” value is -12.6% (inactive).

`COc1ccc(NC(=O)c2ccc3nc(CCc4ccccc4)oc3c2)c(OC)c1`: the “activity change, negative = growth inhibition” value was -26.7% (inactive).

As to `CCOC(=O)Cn1c(=O)n(Cc2ccc(OC)cc2)c(=O)c2cccnc21`, the “activity change, negative = growth inhibition” value was 19.7% (inactive).

Turning to `CCn1c(SCC(=O)NCC2CCCO2)nc2ccccc21` (configuration not stated), the “activity change, negative = growth inhibition” value is -0.0373% (inactive).

In the case of `Cn1c(=O)sc2cc(NS(=O)(=O)c3ccc(C(C)(C)C)cc3)ccc21`, the “activity change, negative = growth inhibition” value was -14% (inactive).

Take `CC(=O)Oc1ccc(N(C(C)=O)S(=O)(=O)c2ccc3ccccc3c2)cc1Br`: the “activity change, negative = growth inhibition” value was -21.1% (inactive).

Take `CC1=CCC2C(=O)N(c3cccc(C(=O)NC(C)c4ccccc4)c3)C(=O)C2C1` (configuration not stated): the “activity change, negative = growth inhibition” value was 7.83% (inactive).

`CCCN1C(=O)C(Cc2nc3ccccc3c(=O)n2-c2ccccc2)c2cc(C)ccc21` (configuration not stated): the Potency result was “inactive and 16.4 µM (active)”.

Turning to `O=C(c1cn(-c2ccccc2)nc1-c1cccnc1)N1CCN(S(=O)(=O)c2ccccc2F)CC1`, the “activity change, negative = growth inhibition” value is -31.7% (inactive).

For the compound `Cc1ccc(NC(=O)N2CCC(C(=O)NCc3ccc(F)cc3)CC2)cc1`, the “activity change, negative = growth inhibition” value is -17.6% (inactive).

Regarding `OC(COc1ccc2ccccc2c1)Cn1cncn1` (configuration not stated), the “activity change, negative = growth inhibition” value is 4.84% (inactive).

Regarding `Cc1cccc(NC(=O)CSc2nc(-c3ccco3)cc(C(F)(F)F)n2)c1C`, the Potency was 10.3 µM (active).

On to `CN1CCN(C(=O)c2ccc(NC(=O)c3ccc(Br)o3)cc2)CC1`, for which the “activity change, negative = growth inhibition” value is 7.4% (inactive).

For `Cc1ccc(CN(C)C[C@@H]2OCc3cnnn3CCCC(=O)N([C@@H](C)CO)C[C@H]2C)cc1`, the “activity change, negative = growth inhibition” value is -7.27% (inactive).

Turning to `CC(=O)N1CCN(S(=O)(=O)c2cccc(C(=O)NC3CCC(C)CC3)c2)CC1` (configuration not stated), the “activity change, negative = growth inhibition” value is 0.375% (inactive).

On to `CCOc1cccc(-n2nnnc2-c2ccc(OC)cc2)c1`, for which the Potency is 2.91 µM (active).

For `CCOC(=O)c1c(NC(=O)NC(C)(C)C)sc2c1CCN(C)C2`, the “activity change, negative = growth inhibition” value is 12.6% (inactive).

On to `Cc1ccc(C(=O)NCC(=O)O)cc1S(=O)(=O)N1CCCCC1`, for which the “activity change, negative = growth inhibition” value is 12.1% (inactive).

As to `Cc1ccc(NC(=O)c2cccnc2C(=O)Nc2ccc(C)cc2)cc1`, the “activity change, negative = growth inhibition” value is -2.57% (inactive).

As to `CCCCc1cc(=O)oc2c(C)c(OCC(=O)N3CCC(C(N)=O)CC3)ccc12`, the “activity change, negative = growth inhibition” value is 1.82% (inactive).

As for `Cc1cc(Cl)ccc1NNC(=O)c1snnc1C`, the “activity change, negative = growth inhibition” value was -14.9% (inactive).

As to `Cc1cc(NCc2ccco2)n2c(nc3ccccc32)c1C#N`, the “activity change, negative = growth inhibition” value is -21.1% (inactive).

In the case of `CSc1nc2nc3c(c(=O)n2[nH]1)CCC3`, the “activity change, negative = growth inhibition” value was -5.28% (inactive).

Consider `O=C(O)CCn1c(Cc2ccccc2)nc2ccccc21`, for which the “activity change, negative = growth inhibition” value was -2.09% (inactive).

Regarding `CCOC(=O)CCCN1CC(O)=C(c2nc3ccccc3s2)C1=N`, the “activity change, negative = growth inhibition” value is -18.1% (inactive).

On to `COc1ccc(C(=O)COC(=O)C(O)c2ccccc2)c(OC)c1` (configuration not stated), for which the “activity change, negative = growth inhibition” value was 16.3% (inactive).

Regarding `COCC1CCCN(C(=O)c2ccc3oc(C(C)C)nc3c2)C1` (configuration not stated), the “activity change, negative = growth inhibition” value is -8.78% (inactive).

As to `CCOC(=O)C(C)n1cnc2scc(-c3ccc(C)c(C)c3)c2c1=O` (configuration not stated), the “activity change, negative = growth inhibition” value was -0.242% (inactive).

`CC(C)(C)NC(=O)CN1CCC(NC(=O)C23CC4CC(CC(C4)C2)C3)CC1`: the “activity change, negative = growth inhibition” value was -2.69% (inactive).

`CC(C)Oc1ccc(CCc2n[nH]c(=S)n2Cc2ccccc2)cc1`: the Potency is 25.9 µM (active).

In the case of `CCOC(=O)[C@]12CCCC=C1N(CCC1=CCCCC1)C(=O)[C@H](CC(=O)N1CCCCC1)C2`, the Potency was 7.31 µM (active).

Regarding `Cc1cccc(NC(=S)N2CCCC(c3nc4ccccc4[nH]3)C2)c1` (configuration not stated), the “activity change, negative = growth inhibition” value was -26% (inactive).

As for `Cn1c(=O)c2c(SCC(=O)NCC3CCCO3)nc(CC(C)(C)C)nc2n(C)c1=O` (configuration not stated), the “activity change, negative = growth inhibition” value was -18.2% (inactive).

As for `CC(C)CC(=O)N1CCN(Cc2ccccc2Br)CC1`, the “activity change, negative = growth inhibition” value is 0.503% (inactive).

Regarding `CCOCCC(=O)Nc1ccc2c(c1)c(=O)n(C)n2-c1ccc2ccccc2c1`, the Potency was 1.46 µM (active).

Consider `CC(=O)c1cccc(NC(=O)N2CCCC2C(=O)NCCc2ccccc2)c1` (configuration not stated), for which the “activity change, negative = growth inhibition” value is -21% (inactive).

For the compound `NCCCNCCCCN(CCCN)/[N+]([O-])=N/O`, the Potency was 13.3 µM (active).

Regarding `COc1ccc(-n2cnnc2SCC(=O)Nc2cccc(S(N)(=O)=O)c2)cc1`, the “activity change, negative = growth inhibition” value is -3.28% (inactive).
